According to the supplement of paper PMC7411640:
Counter-ions that a name gives are not always drawn.

Tested on: MDA-MB-468
Assay: phospho-S6 immunofluorescence (DAPI-normalised), per-plate z-score; higher = higher phospho-S6 signal (less pathway suppression)
Settings: 24 h
Description: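 GPCR-targeted compound library (MedChemExpress HY-L006) tested on MDA-MB-468 PTEN-null TNBC cells in 384-well plates at 0.1, 1 or 10 uM, combined with vehicle, GDC0941 450 nM or lapatinib 1 uM, for 24 h. Phospho-S6 (S240/244) immunofluorescence normalised to DAPI and expressed as a per-plate z-score; values are the mean of biological triplicates.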

Structure (SMILES)	phospho-S6 immunofluorescence (z-score) (co-treatment: GDC0941 450 nM)	phospho-S6 immunofluorescence (z-score) (co-treatment: lapatinib 1 uM)	phospho-S6 immunofluorescence (z-score) (co-treatment: vehicle)
COc1cc2c(NC3CCN(C(C)C)CC3)nc(N3CCC(F)(F)CC3)nc2cc1OCCCN1CCCC1 (compound 10 µM)	1.81	3.34	1.97
O=S(=O)(O)c1cc(O)ccc1O [Ethamsylate] (compound 10 µM)	0	-0.05	0.76
CC(C)=CCC/C(C)=C/CC/C(C)=C/CSc1ccccc1C(=O)O [Salirasib] (compound 10 µM)	0.9	0.86	-0.02
Cc1ccc(C)c(OCCn2cc(C(=O)O)c3ccccc32)c1 (compound 10 µM)	0.61	-0.34	-0.21
OC[C@@H](O)CN1CCN(c2ccccc2)CC1 [Levodropropizine] (compound 10 µM)	-0.63	0.66	-0.68
NCCc1c[nH]cn1 [Histamine] (compound 10 µM)	0	1.34	0.58
CC(=O)OCC(=O)[C@@]1(O)CC[C@H]2[C@@H]3CCC4=CC(=O)CC[C@]4(C)[C@H]3[C@@H](O)C[C@@]21C [Hydrocortisone (acetate)] (compound 10 µM)	-0.25	1.4	-0.24
N[C@@H](COP(=O)(O)O)C(=O)O [O-Phospho-L-serine] (compound 10 µM)	0.23	0.05	-0.66
CCCCC[C@H](O)/C=C/[C@@H]1[C@@H](C/C=C\CCCC(=O)O)[C@@H](O)C[C@H]1O [Dinoprost (tromethamine salt)] (compound 10 µM)	-0.07	-0.14	0.98
C[C@@H]1C[C@H]2[C@@H]3CCC4=CC(=O)C=C[C@]4(C)[C@@]3(Cl)[C@@H](O)C[C@]2(C)[C@@]1(OC(=O)c1ccco1)C(=O)CCl [Mometasone furoate] (compound 10 µM)	-0.46	0.3	-1.92
CCOc1ccccc1OCCN[C@H](C)Cc1ccc(OC)c(S(N)(=O)=O)c1 [Tamsulosin] (compound 10 µM)	-1.32	0.1	-0.53
O=c1ccn([C@@H]2O[C@H](COP(=O)(O)OP(=O)(O)OP(=O)(O)OP(=O)(O)OC[C@H]3O[C@@H](n4ccc(=O)[nH]c4=O)[C@H](O)[C@@H]3O)[C@@H](O)[C@H]2O)c(=O)[nH]1 [Diquafosol (tetrasodium)] (compound 10 µM)	0.01	0.71	-0.38
CCCN(CCN1CCN(c2ccccc2OC)CC1)C1CCc2ncsc2C1 (centres undefined) [ST-836 (hydrochloride)] (compound 10 µM)	0.29	-0.62	0.1
COc1ccc(/C=C/C(=O)Nc2ccccc2C(=O)O)cc1OC [Tranilast (trans-)] (compound 10 µM)	0.32	-0.26	0.65
C[C@]12CCC(=O)C=C1CC[C@@H]1[C@@H]2C(=O)C[C@@]2(C)[C@H]1CC[C@]2(O)C(=O)CO [Cortisone] (compound 10 µM)	0.47	0.58	1.14
N=C(N)NCCCCN [Agmatine (sulfate)] (compound 10 µM)	0.88	-0.16	0.73
Cc1nn(C)c2c1C(c1ccc(C(F)(F)F)cc1)C(C#N)=C(N)O2 (centres undefined) (compound 10 µM)	-1.17	2.28	2.57
CC(C)NCC(O)COc1ccc(CCOCC2CC2)cc1 (centres undefined) [Betaxolol] (compound 10 µM)	0.15	0.69	-0.54
CCc1c(C)[nH]c2c1C(=O)C(CN1CCOCC1)CC2 (centres undefined) [Molindone (hydrochloride)] (compound 10 µM)	-0.5	0.28	0.19
CCN(CC)CC#CCOC(=O)C(O)(c1ccccc1)C1CCCCC1 (centres undefined) [Oxybutynin] (compound 10 µM)	-0.77	0.75	-0.04
C[C@H]1CN(C[C@H](Cc2ccccc2)C(=O)NCC(=O)O)CC[C@@]1(C)c1cccc(O)c1 [Alvimopan (dihydrate)] (compound 10 µM)	-0.22	0.49	-0.86
CNC(=O)c1cnn(-c2nc(N)c3ncn([C@@H]4O[C@H](CO)[C@@H](O)[C@H]4O)c3n2)c1 [Regadenoson] (compound 10 µM)	1.19	1.71	0.29
CC(C)NCC(O)c1ccc(NS(C)(=O)=O)cc1 (centres undefined) [Sotalol (hydrochloride)] (compound 10 µM)	1.31	1.24	0.37
COc1cc(C(=O)NCc2ccc(OCCN(C)C)cc2)cc(OC)c1OC [Trimethobenzamide hydrochloride] (compound 10 µM)	0.29	1.09	0.51

Structure (SMILES)	phospho-S6 immunofluorescence (z-score) (co-treatment: GDC0941 450 nM)	phospho-S6 immunofluorescence (z-score) (co-treatment: lapatinib 1 uM)	phospho-S6 immunofluorescence (z-score) (co-treatment: vehicle)
CN1N=C2CCN(C(=O)[C@@H](COCc3ccccc3)NC(=O)C(C)(C)N)C[C@@]2(Cc2ccccc2)C1=O [Capromorelin (Tartrate)] (compound 10 µM)	-0.05	-0.67	-0.14
Cn1cc(C(=O)[C@@H]2CCc3[nH]cnc3C2)c2ccccc21 [Ramosetron (Hydrochloride)] (compound 10 µM)	-1.27	0	-0.92
CCN1CCC[C@H]1CNC(=O)c1cc(S(N)(=O)=O)ccc1OC [Levosulpiride] (compound 10 µM)	0.22	0.89	-0.63
CCN1CCCC1CNC(=O)c1cc(S(N)(=O)=O)ccc1OC (centres undefined) [Sulpiride] (compound 10 µM)	-0.13	0.19	0.05
CCCc1c2oc(C(=O)O)cc(=O)c2cc2c(=O)cc(C(=O)O)n(CC)c12 [Nedocromil] (compound 10 µM)	-0.69	-0.48	-1.01
O=C(Nc1cccc2c(=O)cc(-c3nnn[nH]3)oc12)c1ccc(OCCCCc2ccccc2)cc1 [Pranlukast] (compound 10 µM)	0.87	0.55	-0.36
CC[C@H](C)[C@H](NC(=O)[C@H](Cc1ccc(O)cc1)NC(=O)[C@@H](NC(=O)[C@H](CCCNC(=N)N)NC(=O)[C@@H](N)CC(=O)O)C(C)C)C(=O)N[C@@H](Cc1c[nH]cn1)C(=O)N1CCC[C@H]1C(=O)O [Angiotensin (1-7)] (compound 10 µM)	0.11	0.71	-0.4
CCC/N=C1\S/C(=C\c2ccc(OC[C@H](O)CO)c(Cl)c2)C(=O)N1c1ccccc1C [Ponesimod] (compound 10 µM)	-0.8	0.52	1.07
C[C@H]1C[C@@H]2[C@H]([C@@H](O)C[C@@]3(C)[C@H]2CC[C@]3(O)C(=O)CO)[C@@]2(C)C=CC(=O)C=C12 [Methylprednisolone] (compound 10 µM)	0.3	3.09	0.51
C[N+]1(C)[C@@H]2C[C@@H](OC(=O)C(O)(c3cccs3)c3cccs3)C[C@H]1[C@@H]1O[C@@H]12 [Tiotropium (Bromide)] (compound 10 µM)	-0.58	0.42	-0.69
COc1cccc(-c2c(C)n(Cc3c(F)cccc3C(F)(F)F)c(=O)n(C[C@H](NCCCC(=O)O)c3ccccc3)c2=O)c1F [Elagolix] (compound 10 µM)	0.62	-0.03	0.51
CNS(=O)(=O)CCc1ccc2[nH]cc(C3CCN(C)CC3)c2c1 [Naratriptan (hydrochloride)] (compound 10 µM)	-0.23	0.4	0.18
CCNC(=O)[C@@H]1CCCN1C(=O)[C@H](CCCNC(=N)N)NC(=O)[C@H](CC(C)C)NC(=O)[C@@H](CC(C)C)NC(=O)[C@H](Cc1ccc(O)cc1)NC(=O)[C@H](CO)NC(=O)[C@H](Cc1c[nH]c2ccccc12)NC(=O)[C@H](Cc1c[nH]cn1)NC(=O)[C@@H]1CCC(=O)N1 [Leuprolide (Acetate)] (compound 10 µM)	0.41	-0.17	0.11
CN(C)N(C)C(=O)[C@@]1(Cc2ccccc2)CCCN(C(=O)[C@@H](Cc2c[nH]c3ccccc23)NC(=O)C(C)(C)N)C1 [Anamorelin] (compound 10 µM)	-0.16	-2.31	0.4
Nc1ccc(/C=C/c2cccc(C(=O)O)n2)cc1 (compound 10 µM)	0.9	0.88	1.07
Cc1c(-c2ccccc2)oc2c(C(=O)OCCN3CCCCC3)cccc2c1=O [Flavoxate (hydrochloride)] (compound 10 µM)	0.25	0.29	0.07
CN(C)CC[C@@H](c1ccc(Cl)cc1)c1ccccn1 [Dexchlorpheniramine (maleate)] (compound 10 µM)	0.61	-0.08	-0.33
COc1cc2nc(C3CC3)nc(N3CCN(c4ccccc4OC)CC3)c2cc1OC (compound 10 µM)	-1.77	-0.08	0.05
NC(=O)CC[C@H](N)C(=O)O [L-Glutamine] (compound 10 µM)	-0.23	-0.64	-0.12
O=C(/C=C/c1ccc(Cl)cc1)N1CCC2(CC1)CN(Cc1ccc(Cl)c(Cl)c1)C(=O)O2 (compound 10 µM)	-2.76	-2.4	-1.92
N#Cc1ccc2[nH]cc(CCCCN3CCN(c4ccc5oc(C(N)=O)cc5c4)CC3)c2c1 [Vilazodone] (compound 10 µM)	0.37	0.11	1.24
COC(=O)[C@H](c1ccccc1Cl)N1CCc2sccc2C1 [Clopidogrel (hydrogen sulfate)] (compound 10 µM)	0.58	-1.03	-0.92
CC(C)Oc1ccc(-c2nc(-c3cccc4c3CC[C@@H]4NCCO)no2)cc1C#N [Ozanimod] (compound 10 µM)	0.72	-0.62	-0.3
Clc1ccc(CCCOCCCN2CCCCC2)cc1 [Pitolisant (hydrochloride)] (compound 10 µM)	0.75	-0.69	-0.12
